# Hits are enriched below; roughly 5.7% of the tested compounds scored in any of these assays.
# HepG2 tox = HepG2 cytotoxicity, counter-screen for TGF-b inhibitors; HepG2 CAGA-GFP viability, ATP luminescence, 18 h; Potency, µM (series often up to 46.1 µM), without a hit: at the highest dose activity change, negative = cytotoxicity, most hits filed as cytotoxic; hit rate 0.76% among 410,000; AID 588856; also: potency is read from the fitted curve at half-maximal effect
#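 HepG2 CAGA-GFP cells (1000/well, DMEM with 1% FBS) received compound, then TGF-beta at 500 pg/mL final, and were incubated 18 hours at 37 degrees C. Viability was read by CellTiter-Glo luminescence. Media-only wells were set as complete cell-killing and DMSO as no toxicity.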
# TGFb SMAD3 inh = inhibitors of TGF-b signaling. AID 588855. Potency, µM (doses to about 46.1 µM), for the others: at the highest dose activity, negative = inhibition, most hits filed as inhibitors. HepG2 CAGA-GFP TGF-b/SMAD3 reporter, GFP fluorescence, 18 h; TGF-beta stimulated, 500 pg/mL final. hit rate 1.2% among 410,000; also: potency is read from the fitted curve at half-maximal effect; % is scaled to controls: 0 for no effect and ±100 for the full control effect; nearly all actives have a fitted effect of over 65% in size
#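 Read-out: total well GFP (ex488/em500-530) summed from mean per-cell fluorescence. Cells: HEPG2 CAGA-GFP, 1% FBS DMEM, 18 h at 37 degrees C with 500 pg/mL final TGF-beta. Unstimulated wells served as the full-inhibition control; stimulated DMSO wells = 0%.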
# ATXN2 expr inh = reduces ATXN2 reporter expression in HEK-293 cells | Potency, µM (doses to about 57 µM), for the others: at the top dose activity change, negative = inhibition, usual class: inhibitors | hit rate 0.72% among 360,000 | HEK-293 ATXN2-luciferase reporter, luminescence, 24 h; also: potency is read from the fitted curve at half-maximal effect; % is scaled to controls: 0 for no effect and ±100 for the full control effect; nearly all actives have a fitted effect of over 55% in size
#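 qHTS (up to 57 uM final) was run with 24 h compound exposure of reporter cells at 37 °C. Each well was multiplexed: SteadyGlo luminescence measured ATXN2-luciferase expression after a fluorogenic Gly-Phe-AFC viability readout (25 uM final).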
# IL-1B inflam inh = blocks inflammasome-driven IL-1 beta release. THP-1 LPS/ATP IL-1B secretion, AlphaLISA, 16 h; active compounds read low. activity change, % at 57.5 µM. hit rate 4.7% among 360,000; in the data active = activity change below about -50%; inconclusive = mostly about -30% to -49%; also: % is scaled to controls: 0 for no effect and ±100 for the full control effect
#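 THP-1 cells pretreated 1 hr with compounds (up to 57.5 uM final), then stimulated with LPS (250 ng/mL final) plus ATP (1.25 mM final); secreted IL-1B measured by AlphaLISA after 16 hr, decreased signal indicating inhibition.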
# S2 tox = viability counter-screen for ATXN expression inhibitors. Potency, µM (doses to about 56.7 µM), actives largely listed as cytotoxic. S2 cells (HEK-293 line with an ATXN2-luciferase reporter) viability, CellTiter-Fluor protease fluorescence, 24 h. hit rate 0.49% among 400,000. AID 651635; also: potency is read from the fitted curve at half-maximal effect; nearly all actives have a fitted effect of over 40% in size
# An asterisk follows results filed as active; i = inactive; ? = inconclusive; . = not tested or not shown; ! = not active in a repeat; [ ] = remark or other dose. Unless noted, calls follow the shape of the dose curve; as a rule, active = well fitted curve in the direction sought with a large enough effect; inconclusive = small, poorly fitted or top-dose-only effect, or another doubt; inactive = no such curve, though single readings can be large; an effect the other way counts as inactive or inconclusive.
SMILES,HepG2 tox,TGFb SMAD3 inh,ATXN2 expr inh,IL-1B inflam inh,S2 tox
c1ccc(CNc2ncnc3nc(N4CCOCC4)[nH]c23)cc1,-3%,-3%,.,.,.
Cc1ccc(S(=O)(=O)c2nc(S(C)(=O)=O)sc2N2CCC(O)CC2)cc1,4%,2%,3%,-13,i
CCCN(C(=O)COc1cc(=O)n(CC)c2ccccc12)c1ccc(C(C)C)cc1,-73%,?,?,.,?
C=CCc1cccc(C=NNC(=O)CN2CCN(Cc3ccccc3)CC2)c1O,.,.,19µM*,.,.
CCCc1cc2c(=O)c(-c3ccc4c(c3)OCCO4)c(C)oc2cc1OS(C)(=O)=O,-14%,-20%,-7%,-11,i
Cc1ccc(CNC(=O)CCc2c(C)nc3nc(C)nn3c2C)cc1,-1%,9%,12%,.,i
CCCC(C(=O)NCc1cccc(Cl)c1)N1Cc2ccccc2C1=O (stereo not drawn),-14%,-10%,.,.,.
O=C(Nc1ccc(F)c(F)c1)c1ccc(F)c(S(=O)(=O)N2CCC3(CC2)OCCO3)c1,-9%,-8%,?,-60*,?
CNCc1c(OCc2ccccc2)ccc2ccccc12,-44%,-27%,-29%,-86*,i
CCC(C)S(=O)(=O)c1oc(-c2cccs2)nc1S(=O)(=O)c1ccccc1 (stereo not drawn),2µM*,1.1µM*,.,.,.
CCN(CC)c1ccc(C(=C2C=CC(=[N+](CC)CC)C=C2)c2ccc(N(CC)CC)cc2)cc1,11µM*,2.2µM*,?,?,.
O=C(Nc1ccc(-c2nc3cc(NC(=O)c4cccs4)ccc3o2)cc1)c1cccs1,2%,3%,10µM*,4,16µM*
CCCCC(CC)CNC(=O)c1ccc(Cn2c(=O)[nH]c3cc(OC)c(OC)cc3c2=O)cc1 (stereo not drawn),-39%,0%,.,.,.
COc1ccc(C2(c3ccc(O)cc3O)CC(c3ccccc3Cl)NC(=S)N2)cc1 (stereo not drawn),-3%,?,4%,-90*,i
COc1cc(OCc2ccccc2)c(C(=O)/C=C/c2ccc3c(c2)OCO3)c(OC)c1OC,-9%,-4%,?,-91*,i
CCOC(=O)Nc1ccc2c(c1)N(C(=O)CCN(CC)CC)c1ccccc1S2=O (stereo not drawn),-95%,14µM*,14%,-100*,?
COc1cc2[nH]c(C(=O)NCc3ccccc3)cc2c(OC)c1OC,-43%,20%,3%,-65*,i
COc1ccc(-c2nc(SCCOc3cc(C)ccc3C(C)C)n3[nH]c(=O)cc3n2)cc1,-21%,?,?,.,?
O=C(c1ccc(Br)cc1)C(CN1CCOCC1)c1ccccc1 (stereo not drawn),-95%,11µM*,27µM*,-98*,.
CCn1c(=O)c2cc(C(=O)NCCCN(C)Cc3ccccc3)sc2c2ccccc21,-105%,?,?,.,32µM*
Cc1cccc(C(=O)NCC(c2ccco2)N2CCc3ccccc32)c1 (stereo not drawn),1%,0%,-2%,-58*,i
COc1ccc(-n2sc3ccc(F)cc3c2=O)cc1,-65%,?,?,-106*,25µM*
CCc1ncc(CN2CCCC(C(=O)Nc3cccc(-c4ccc(F)cc4)c3)C2)cn1 (stereo not drawn),-9%,4%,-11%,-12,i
O=C(CCCCn1c(=O)c2ccccc2n(Cc2cccc(F)c2)c1=O)NCc1ccc2c(c1)OCO2,-3%,-11%,-3%,.,i
CN(C)C(=O)Nc1ccccc1CC[N+](=O)[O-],-5%,0%,1%[11.3 µM],-65*,i
SMILES,HepG2 tox,TGFb SMAD3 inh,ATXN2 expr inh,IL-1B inflam inh,S2 tox
Cc1cc(Nc2cccc(Br)c2)c2ccccc2n1,-5%,?,?,-91*,?
Cc1cccc(N(C(=O)c2snc(C(N)=O)c2N)C(C(=O)NCC2CCCO2)c2c[nH]c3ccccc23)c1 (stereo not drawn),1%,6%,-15%,?,i
NNC(=O)c1oc2nc(-c3ccc(Cl)cc3)cc(-c3ccccc3)c2c1N,-15%,-5%,?,-82*,.
CCOC(=O)c1cc(-c2ccccc2)n(CC(=O)Nc2ccccc2OCC)c1C,-5%,1%,.,.,.
O=C(Nc1ccc(F)c(Cl)c1)N1CCN(C(=O)c2nsc3ccccc23)CC1,-25%,.,.,.,.
O=c1[nH]c(C2CCN(S(=O)(=O)c3ccccc3F)CC2)nc2c1nnn2Cc1ccc(F)cc1,1%,-4%,-13%,-22,i
CC(C)c1ccc2oc(-c3ccc(Cl)c(NC(=O)c4cccs4)c3)nc2c1,-26%,-3%,24%,.,i
COc1cccc(NC(=O)CSc2nc3c(sc4ccccc43)c(=O)n2CCCN2CCCC2)c1,-75%,?,.,?,22µM*
O=C(Nc1ccc2oc(-c3cccnc3)nc2c1)c1ccc(-c2cccc(OC(F)(F)F)c2)o1,-2%,-14%,.,.,.
Cc1ccc(NC(=O)C(=O)NCC(c2cccnc2)N2CCN(c3ccccc3F)CC2)cc1Cl (stereo not drawn),-9%,-2%,.,.,.
CNC[C@@H]1OCc2ccccc2-c2c(n(C)c3ccccc23)C(=O)N([C@H](C)CO)C[C@H]1C,-66%,?,?,-7,32µM*
Cc1ccc(C2(O)CN(c3ccccc3C)C3=[N+]2CCS3)cc1 (stereo not drawn),6%,3%,0%,30,i
COCCCNC(=O)C1CCCN(S(C)(=O)=O)C1 (stereo not drawn),3.5µM*,9%,-9%,1,i
C[C@H](NC(=O)c1sccc1OCc1ccc(Cl)cc1)c1ccccc1,.,.,22µM*,.,.
CCCn1c(CCC(=O)Nc2cc(Cl)c(OC)cc2OC)nc2cccnc21,-6%,-5%,-11%,.,?
COc1ccc(CNCCC(c2ccc(OC)cc2)c2ccccc2OC)cc1 (stereo not drawn),11µM*,?,-37%,-83*,?
COc1ccc(C)cc1NC(=O)CCn1nc(C)cc1C,9%,0%,10%,.,i
Fc1ccc2[nH]c3c(N4CCN(c5ccccc5)CC4)ncnc3c2c1,-35%,?,?,-55*,?
O=C(N/N=C/C(Br)=C\c1ccccc1)c1ccc2nc[nH]c2c1,-21%,?,5%,-90*,i
O=C(NC1CCN(C(=O)N2c3ccccc3Sc3ccccc32)CC1)c1ccccc1Cl,0%,?,-25%,-59*,i
CCCn1c(=O)c2sccc2n2c(CCCC(=O)NCCOC)nnc12,1%,0%,.,.,.
COCCOC(=O)c1[nH]c2c(c1C)C(=O)CC(c1ccco1)C2 (stereo not drawn),-15%,?,10%,77,?
CC(C(=O)NC1C=CS(=O)(=O)C1)N1C(=O)/C(=C\c2ccccc2)SC1=S (stereo not drawn),-40%,-13%,.,-62*,i
Cc1ccc(C)c(N2CCN(S(=O)(=O)c3c(C(=O)N4CCC(C)CC4)c(C)n(C)c3C)CC2)c1,-14%,-26%,.,.,.
